Compound activity (PubChem BioAssay)
SMARCA2 activ: SMARCA2 (BRM) function activators, primary screen, cell-based, luminescence, high throughput | 370,000 tested, 1% active | activation, % at 9.1 µM | AID 652017, 2013 | MG213 cells, MMTV-luciferase reporter, dexamethasone, overnight; in the data active = activation above about 7.8%;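 also: 0% = vehicle wells and 100% = reference activator wells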
ABCB6 inh 2: ABCB6 transporter inhibitors, primary screen, K562-ABCB6 cells, flow cytometry, MLPCN library; fluorescence ratio to DMSO, % at 10 µM; 360,000 tested, 0.19% active; K562-ABCB6 porphyrin accumulation, 1 h; active compounds read low; ATP-binding cassette sub-family B member 6 (Homo sapiens), Q9NP58;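 active = fluorescence ratio to DMSO below 75%, the collection mean minus 3 SD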;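 also: signal is porphyrin accumulated inside mitochondria; 100% equals median channel fluorescence of DMSO control wells; lower ratio means ABCB6 inhibition with less porphyrin fluorescence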
Target sequence (Q9NP58 whole entry, looked up): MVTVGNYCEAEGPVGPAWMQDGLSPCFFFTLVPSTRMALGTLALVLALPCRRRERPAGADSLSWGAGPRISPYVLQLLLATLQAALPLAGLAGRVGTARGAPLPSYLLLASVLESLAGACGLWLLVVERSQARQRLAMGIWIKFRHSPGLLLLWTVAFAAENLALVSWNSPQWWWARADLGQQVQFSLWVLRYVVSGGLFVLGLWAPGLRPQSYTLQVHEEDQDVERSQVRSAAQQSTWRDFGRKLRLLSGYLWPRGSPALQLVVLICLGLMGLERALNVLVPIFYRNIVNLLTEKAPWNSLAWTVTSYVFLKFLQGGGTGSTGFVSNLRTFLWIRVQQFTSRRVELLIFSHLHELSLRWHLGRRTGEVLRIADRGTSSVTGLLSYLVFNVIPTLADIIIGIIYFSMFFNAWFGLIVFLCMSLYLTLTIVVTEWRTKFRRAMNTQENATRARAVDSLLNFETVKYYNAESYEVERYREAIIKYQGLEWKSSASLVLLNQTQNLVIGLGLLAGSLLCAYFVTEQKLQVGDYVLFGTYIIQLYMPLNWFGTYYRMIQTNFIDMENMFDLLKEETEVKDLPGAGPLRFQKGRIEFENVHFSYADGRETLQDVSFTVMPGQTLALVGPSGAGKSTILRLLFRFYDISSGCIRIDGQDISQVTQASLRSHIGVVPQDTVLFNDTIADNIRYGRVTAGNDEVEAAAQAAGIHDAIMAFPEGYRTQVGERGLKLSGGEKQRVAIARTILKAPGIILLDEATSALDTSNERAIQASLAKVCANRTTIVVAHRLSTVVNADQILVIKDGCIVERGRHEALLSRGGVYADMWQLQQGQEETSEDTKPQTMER
MsrA inhibitor: bovine MsrA enzyme inhibitors, primary screen, biochemical, absorbance, HTS | purified bovine MsrA, absorbance read-out | 360,000 tested, 0.75% active | inhibition, % at 15.5 µM | AID 651718, 2012; in the data active = inhibition above about 4.5%;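 also: 0% = vehicle wells with enzyme and 100% = reference inhibitor wells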
bovine MsrA act: bovine MsrA enzyme activators, primary screen, biochemical, absorbance, HTS; Methionine sulfoxide reductase A (Bos taurus); purified bovine MsrA, absorbance read-out; activation, % at 10.6 µM; 360,000 tested, 0.3% active; AID 602163, 2012; in the data active = activation above about 7.5%;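 also: 0% = vehicle and 100% = reference activator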
MsrA activ conf: bovine MsrA activators, retest, confirmation, biochemical, absorbance, HTS; 1,000 tested, 12% active; purified bovine MsrA, absorbance read-out; AID 602270, 2012; activation, % at 10.6 µM; shares compounds with bovine MsrA act; in the data active = activation above about 4%;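 also: enzyme coupled to thioredoxin and thioredoxin reductase with NADPH; 0% = vehicle wells and 100% = reference activator wells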
Starred values were filed as active, the others as inactive; . = not tested or not shown. Shown are actives, neighbours in structure and some others; about 2.1% of the full set was active somewhere.

SMILES | SMARCA2 activ | ABCB6 inh 2 | MsrA inhibitor | bovine MsrA act | MsrA activ conf
CCCOC(=O)c1ccc(NC(=O)CN(C)Cc2cccs2)cc1 | 0 | 104 | 0 | 9.9* | 1
Cc1cccnc1NC(=O)c1ccc([N+](=O)[O-])o1 | -1 | 95 | 0 | 1 | .
COc1ccc(NC(=O)CSCC(=O)N(C)Cc2ccc(Cl)c(Cl)c2)cc1 | 4 | 95 | 0 | 11* | -1
CC(=O)CC[C@H]1CC[C@]2(CCCN(C(=O)c3ccco3)C2)O1 | -1 | . | . | . | .
Cc1ccc(OCc2nc(-c3ccc(Cl)cc3)n[nH]2)cc1 | 4 | 108 | 0 | 3 | .
CC(=O)N1CCCN(C(=O)c2cc(COc3c(F)cccc3F)on2)CC1 | -1 | 97 | 0 | -4 | .
O=C(NCCc1ccc(Cl)cc1)C12CC3CC(CC(O)(C3)C1)C2 | 0 | 100 | 0 | 9.2* | -3
COCCn1c2nc(=O)n(-c3ccccc3)c(=O)c-2nc2ccccc21 | -4 | 106 | 1 | 26* | 8.7*
Cc1cc(C)c2c(n1)nn1c(N3CCN(c4ccccc4C)CC3)cc(C)nc21 | -4 | 94 | 1 | 7.7* | -1
O=C(CCc1ccccc1)N[C@H]1[C@H](O)CCC[C@@]12C(=O)N(Cc1ccccc1)c1ccc(-c3ccccc3)cc12 | -6 | . | . | . | .
c1ccc(Sc2ccncc2)cc1 | 7 | 104 | 1 | -2 | .
O=C(CCc1ccccc1)N[C@H]1[C@@H](OC(=O)c2cccnc2)CCC[C@]12C(=O)N(Cc1ccccc1)c1ccccc12 | 0 | . | . | . | .
COc1ccc(/C=C2\SC(N3CCc4ccccc4C3)=NC2=O)cc1 | -1 | 109 | 2 | -2 | .
O=C(CCSc1ccc(Cl)cc1)NN=C1CCCCCC1 | -1 | 105 | 0 | -7 | .
c1ccc(Sc2nc(N3CCCCC3)nc(N3CCCCC3)n2)nc1 | -3 | 101 | -1 | 9.3* | 1
Cc1cccc(Nc2nc(C)cc(C)c2C#N)c1 | -3 | 102 | 1 | -2 | .
O=S(=O)(c1ccccc1F)N1CCC(c2nc3ccccc3o2)CC1 | -4 | . | . | . | .
CCN1CCN(C2=C(NS(=O)(=O)c3ccc(Br)cc3)C(=O)c3ccccc3C2=O)CC1 | -1 | 99 | 1 | 8.2* | 2
C/C(=N\NC(=O)Cc1cc(=O)[nH][nH]1)c1ccc([N+](=O)[O-])cc1 | -6 | . | . | . | .
COc1cccc(-c2cc(C(F)(F)F)n3nc(N)nc3n2)c1 | 1 | 97 | 3 | 14* | -3
O=c1sc(N2CCN(c3ccc(F)cc3)CC2)nc2ccsc12 | 2 | 98 | 1 | 7.8* | -2
Cn1c(N)c(C(=O)CSc2nnc(N)s2)c(=O)n(C)c1=O | -1 | 87 | 1 | -8 | .
CCCn1c(N)c(N(CCOC)C(=O)c2ccc(N3CCCC3=O)cc2)c(=O)[nH]c1=O | 1 | 102 | -1 | 7.9* | 1
CC[n+]1ccc(C[n+]2ccccc2)c2ccccc21 | 4 | 94 | 1 | 11* | 1
CCOC(=O)c1sc(=S)n(-c2ccc(OC)cc2)c1C | -4 | 96 | 3 | -5 | .
SMILES | SMARCA2 activ | ABCB6 inh 2 | MsrA inhibitor | bovine MsrA act | MsrA activ conf
COc1ccc(CSCC(=O)Nc2ccc(S(=O)(=O)N3CCCCCC3)cc2)cc1 | 1 | 104 | 0 | 8.8* | -1
CCCCNC(=O)C1(C(=O)c2ccc(OC)cc2)CC(c2ccccc2C(F)(F)F)=NO1 (centres undefined) | -4 | . | . | . | .
CC(=O)NC1(c2ccc(F)cc2)CCN(C(=O)Nc2ccc(F)cc2F)CC1 | -2 | 98 | -1 | 8.6* | 0
CCCCCn1c(=O)c2ccccc2n2c(=S)[nH]nc12 | 3 | 99 | 0 | 9.6* | -3
Cc1ccc2nc(-c3ccc(NC(=O)COC(=O)c4cncc(Br)c4)cc3)sc2c1 | 6 | 95 | 1 | -6 | .
CCCCCn1cnc2sc(CC)cc2c1=O | 1 | 98 | -1 | 14* | 3
COc1ccc(-c2csc(NC(=O)c3ccccc3NS(=O)(=O)c3ccc(F)c(F)c3)n2)cc1 | -11 | 94 | 2 | 15* | -4
CCCN(CC(=O)Nc1ccccc1C)C(=O)c1ccc2ccccc2n1 | -1 | 92 | 0 | -1 | .
COCCCNC(=O)C[C@H]1C[C@@]2(C(=O)OC)C(=C[C@H](C(C)C)O[C@@H]2C2CC2)N(Cc2ccc(Cl)cc2Cl)C1=O | -3 | . | . | . | .
C=CCC(CC)C(=O)NC(=O)N1CCCc2ccccc21 (centres undefined) | 0 | 87 | 0 | 12* | -1
COc1ccc(NC(=O)NC(C)c2ccccc2)cc1 (centres undefined) | 0 | 94 | -1 | 17* | -1
CCCc1cc2c(=O)c(-c3ccccn3)c(C)oc2cc1O | -5 | 100 | 2 | -1 | .
O=C(c1ccc(Cn2cc(Br)cn2)o1)N1N=C(C(F)F)CC1(O)C(F)F (centres undefined) | . | 99 | . | -3 | .
CC(C)Cn1[nH]c2c3c(ccc2c1=O)C(=O)c1ccccc1C3=O | . | 108 | . | 7.8* | 3
N=c1c2c(-c3ccccc3)c(-c3ccccc3)n(Cc3ccccc3)c2ncn1C1CCOCC1 | 0 | . | . | . | .
COc1ccc(C2=NS(=O)(=O)N(C)C(C(=O)N3CCOCC3)=C2)cc1 | 0 | 100 | 4 | -5 | .
CCCN1CCN(C(=O)CS(=O)(=O)Cc2nc(-c3cccc(OC)c3)oc2C)CC1 | 0 | 96 | -1 | 9.3* | -2
O=C(Cc1cccs1)N/N=C\c1ccccc1 | 2 | . | . | . | .
O=C(Nc1ccsc1C(=O)O)c1cccc(C(F)(F)F)c1 | 3 | 102 | 2 | 2 | .
Cc1cc(C)n2c(NC3CCCCC3)c(-c3ccccn3)nc2n1 | -2 | 130 | 1 | -3 | .
c1cc(SSc2ccncc2)ccn1 | -1 | 97 | 2 | 10* | -2
CCOC(=O)C1=CC[C@@H](c2cccc(C)c2)N(S(=O)(=O)c2ccc(C)cc2)[C@H]1C(=O)OCC | -1 | 96 | 0 | 9.9* | 1
CC(C)C[C@@H]1COc2cc(NCCO)ccc2S(=O)(=O)N1 | 0 | . | -1 | . | .
Oc1oc(-c2ccccc2)nc1C=Nc1cccc2ccccc12 | 0 | 97 | 0 | -12 | .
CCc1ccc(NC(=O)N2CCC(c3ccccc3)C2)cc1 (centres undefined) | 3 | 92 | 0 | -10 | .
SMILES | SMARCA2 activ | ABCB6 inh 2 | MsrA inhibitor | bovine MsrA act | MsrA activ conf
OCCN=Cc1c(O)[nH]c2ccccc12 | 0 | 101 | 4 | 2 | .
Fc1ccc(-c2nnc(SCc3ncc(-c4ccccc4)o3)n2CC2CCCO2)cc1 (centres undefined) | -2 | 86 | 0 | 11* | 2
O=C(CC1S/C(=N/N=C/c2c[nH]c3ccccc23)NC1=O)Nc1ccccc1 (centres undefined) | 0 | 99 | 4 | -6 | .
CN(C)C(CNC(=O)c1ccc([N+](=O)[O-])cc1Cl)c1ccco1 (centres undefined) | 1 | 96 | -1 | -2 | .
O=C1C2C3C=CC(C4CC34)C2C(=O)N1/N=C/c1ccc(-c2ccc(Cl)cc2[N+](=O)[O-])o1 (centres undefined) | 3 | 90 | 2 | -6 | .
O=C(CSc1ccc(Cl)cc1)NN=C1CCCCCC1 | -2 | 96 | 2 | 9.0* | -2
